Only some compounds are listed: those with a hit (about 4.3% of all), similar ones and a draw of the others.
KKLEB cytotox = cytotoxicity in KKLEB CF airway cells, primary screen, cytotoxicity control for CF NF-kB inhibitor project, cell-based, uHTS, fluorescence assay plates | KKLEB CF airway cells viability, ATPlite luminescence, overnight; active compounds read low; cells stimulated with P. aeruginosa culture filtrate | activity change (cytotoxicity), % at 5 µM | 360,000 tested, 0.36% active | AID 602141, 2011;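 active = corrected activity change at or below -50% at 5 µM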
CHOP inhibitor = inhibitors of CHOP promoter induction, primary screen, cell-based, unfolded protein response, luciferase reporter; AID 2732, 2010; CHO-K1 CHOP-promoter luciferase, tunicamycin-induced, 15-18 h; 220,000 tested, 3.8% active; inhibition, % at 10 µM;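 active = compounds that reduced the stress-induced luciferase reporter signal by more than about 70% of percent inhibition, limit read from the data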
MITF TRPM1 inh = inhibitors of MITF-dependent TRPM1 promoter reporter, primary screen, cell-based, SK-MEL-5, single point, luciferase; SK-MEL-5 TRPM1 promoter luciferase, 24 h; inhibition, % at 12.5 µM; 330,000 tested, 0.83% active;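 active = mean inhibition across replicates of 60% or more, whatever share of single replicates reaches that level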
Peg3 prom inh = Peg3 promoter-driven luciferase inhibitors, primary screen, cell-based, HeLa, luciferase luminescence | inhibition, % at 20 µM | AID 588405, 2011 | 360,000 tested, 1.7% active | HeLa PEG-Prom luciferase reporter, overnight;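 active = inhibition of at least 50% at 20 µM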
HIF-2a inh = HIF-2a reporter inhibitors, primary screen, luminescence, 786-0 RCC cells; 786-0 RCC cells HIF-2a reporter, luciferase luminescence, overnight; inhibition, % at 18.8 µM; 360,000 tested, 0.72% active; AID 624352, 2012;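 active = inhibition of the luminescence signal of 40% or more relative to plate controls, in a single-dose primary screen at 18.75 µM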
CF NFkB inh = inhibitors of PAF-induced NF-kB signaling, primary screen, cell-based, GFP fluorescence, uHTS. 360,000 tested, 0.86% active. inhibition, % at 5 µM. KKLEB NF-kB-GFP reporter, GFP fluorescence overnight;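 active = at least 50% inhibition at 5 µM, scaled per plate between neutral and stimulator controls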;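 also: PAF is a Pseudomonas aeruginosa culture filtrate used as stimulus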
CHOP inh conf = retest of CHOP induction inhibitors, confirmation, cell-based | CHO-CHOP promoter luciferase reporter, tunicamycin-induced, luminescence | AID 504437, 2011 | inhibition, % at 10 µM | 2,100 tested, 45% active | shares compounds with CHOP inhibitor;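 active = mean of three repeat readings of reporter signal inhibition above a set limit, cut at about 70% in these data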
Numbers stand for hits; . = inactive; / = no result given; ! = not active in a repeat.

SMILES	KKLEB cytotox	CHOP inhibitor	MITF TRPM1 inh	Peg3 prom inh	HIF-2a inh	CF NFkB inh	CHOP inh conf
CCCCn1c(N)c(N(CCC(C)C)C(=O)COC(=O)c2sccc2C)c(=O)[nH]c1=O	.	/	.	.	.	.	/
COc1cc2c(cc1NC(=O)CSc1ccccc1)oc1ccccc12	.	.	.	.	.	.	/
COc1ccc(NC(=O)c2cc3c(=O)n(C)c4ccccc4c3n2C)cc1Cl	.	101	.	.	.	.	.
COc1cc2nc(CSc3nc(-c4ccc(F)cc4)cs3)[nH]c(=O)c2cc1OC	.	104.7	.	.	.	.	.
Cc1ccc(C)c(S(=O)(=O)N2CCC(c3nc4c(nnn4Cc4ccc(F)cc4)c(=O)[nH]3)CC2)c1	.	.	.	.	.	.	/
O=C(NCc1cccnc1)OC1CC2CC1[C@H]1CCCCN1C2=O (some centres not stated)	/	/	/	/	.	/	/
CC(=O)Nc1cccc(-c2csc(Nc3ccccn3)n2)c1	.	.	.	.	.	.	/
Cc1nc(NCc2ccc3c(c2)OCO3)c2nnn(Cc3ccccc3)c2n1	.	101	.	.	.	.	.
COc1ccc(CCN2C(=O)c3[nH]nc(-c4ccccc4O)c3C2c2cccc(Cl)c2)cc1 (configuration not stated)	.	104.4	.	97.8	.	.	88.0
CCOC(=O)c1sc(NC(=O)CSc2nnnn2-c2ccc(C)cc2C)nc1C	.	100	.	.	.	.	.
CCOc1ccccc1NC(=O)/C=C/c1ccccc1[N+](=O)[O-]	.	.	.	.	.	.	/
O=C(NCc1ccccc1Cl)c1ccc(S(=O)(=O)Nc2cccc(C(F)(F)F)c2)cc1	.	98	.	.	.	.	110
O=C(NC(c1ccccc1)c1cc(Cl)c2cccnc2c1O)c1cccnc1 (configuration not stated)	/	104	/	/	/	/	104
O=C(OC(C(=O)Nc1cccc(C(F)(F)F)c1)c1ccccc1)C1CCCCC1 (configuration not stated)	.	106.7	.	.	.	.	.
O=C1NCN(c2ccccc2)C12CCN(CCCC(c1ccc(F)cc1)c1ccc(F)cc1)CC2	.	106!	.	82	.	.	123
COc1ccc(C(=O)On2c(-c3ccc(Br)cc3)nc3ccccc3c2=O)cc1	.	105	.	.	.	.	.
O=C(c1cc(COc2ccc3ncccc3c2)on1)N1CCC(O)CC1	.	.	.	.	.	.	/
CC(Cl)C(=O)NC(=O)NC12CC3CC(CC(C3)C1)C2 (configuration not stated)	.	.	.	.	.	.	/
O=C(CSc1nnnn1-c1ccc(Cl)cc1)NC(=O)Nc1ccc2c(c1)OCCO2	.	100	.	.	.	.	.
Cc1ccc(NC(=O)c2sc(Cl)nc2C)c(C)c1	.	.	.	.	.	.	/
O=C(Nc1ccc(F)cc1)Nc1nnc(-c2ccco2)s1	.	96.3	.	.	.	.	.
Clc1ccc2ncc(-c3nnnn3-c3ccccc3)c(-c3ccccc3)c2c1	.	107	.	.	.	.	.
CCn1ccnc1CN(C)C(=O)c1cc(COc2ccccc2SC)on1	.	/	.	.	.	.	/
Cc1cc(CN(C)Cc2cn(C)nc2-c2ccc(Oc3ccccc3)cc2)on1	.	.	.	.	.	.	/
Cc1cc(C)cc(Oc2ccccc2C=O)c1	.	99	.	.	.	.	.
SMILES	KKLEB cytotox	CHOP inhibitor	MITF TRPM1 inh	Peg3 prom inh	HIF-2a inh	CF NFkB inh	CHOP inh conf
CC(C)C[C@@H](CN1CCCC1CN1C(=S)NC[C@@H]1Cc1ccccc1)N1C[C@H](Cc2ccc(O)cc2)N(CC2CCCCC2)C1=S (some centres not stated)	/	/	/	/	.	/	/
COc1ccccc1Nc1nnc(SCC(=O)NC(=O)Nc2ccc3c(c2)OCCO3)s1	.	104	.	.	.	.	.
CC1CCN(S(=O)(=O)c2ccc(C(=O)Nc3sccc3C(N)=O)cc2)CC1	.	96.5	.	.	.	.	.
CCOc1cc(CNc2ccc(O)cc2)cc(Br)c1OCc1ccccc1F	.	109.6	.	.	.	.	.
CCn1cc([N+](=O)[O-])c(C(=O)Nc2ccn(C34CC5CC(CC(C5)C3)C4)n2)n1	.	.	.	.	.	.	/
O=[N+]([O-])c1ccc(COc2ccc(-c3[nH]ncc3-c3ccccc3)c(O)c2)cc1	.	99	.	.	.	.	102
CN(C)CCCN(C(=O)COc1ccccc1)c1nc2cc3c(cc2s1)OCCO3	.	/	.	.	.	.	/
CSCCC(C(=O)Nc1c(C)cccc1C)N1CCN(c2ccc(F)cc2)CC1 (configuration not stated)	.	/	/	.	.	.	/
OC(CSc1c(Cl)cccc1Cl)CN1CCN(c2ccccc2F)CC1 (configuration not stated)	.	97	.	.	.	.	.
Cc1ccccc1Cn1nnc2c1C(=O)c1ccccc1C2=O	.	.	.	.	.	.	/
CC(=O)OCC(=O)[C@@]1(O)CC[C@H]2[C@@H]3CCC4=CC(=O)C=C[C@]4(C)[C@H]3C(=O)C[C@@]21C	.	/	/	.	.	.	/
Cc1ccc(-n2ccc(=O)c(-c3ccnc(SCc4cccc(Cl)c4)n3)n2)cc1	.	98.2	.	.	.	.	.
Cc1cc(-c2nnc(CCC(=O)NCc3ccc(OC(F)(F)F)cc3)o2)no1	.	/	.	.	.	.	/
CC(C)(C)c1ccc(OCCNCc2ccccc2)cc1	.	/	.	.	.	.	/
CN(C)c1ccc(C(CNS(=O)(=O)c2ccc(F)cc2)c2c[nH]c3ccccc23)cc1 (configuration not stated)	.	107	.	.	.	.	.
CC(C)C[C@@H]1NC(=O)[C@H](C(C)C)NC(=O)c2cc([N+](=O)[O-])cc(I)c2NCC[C@@H](C(N)=O)NC1=O	/	.	/	/	/	/	/
N/C(=N\c1nc(CSc2nc3ccccc3s2)cc(=O)[nH]1)Nc1ccc(F)cc1	.	99.5	.	.	.	.	.
Clc1ccc2c(N/N=C/c3cccc(Br)c3)ccnc2c1	.	105.2	83.2	76.1	.	.	.
COC(=O)c1oc(-c2ccc(Cl)cc2)nc1C	.	.	.	.	.	.	/
O=C(/C=C/c1cn(CC(O)CN2CCCCC2)c2ccccc12)c1ccccc1 (configuration not stated)	.	.	.	.	.	.	/
Cc1ccc2ccccc2c1NC(=O)CNCc1ccccc1	.	/	/	.	.	.	/

Screens deposited in PubChem by several laboratories.
